The record followed here is ChEMBL document CHEMBL2218924, “A broad activity screen in support of a chemogenomic map for kinase signalling research and drug discovery” (Biochem J, 2013).

Structures are written as SMILES.

The target of test [1] is Ribosomal protein S6 kinase alpha-1 (Homo sapiens) (UniProt Q15418). Particulars: at 1 µM.
The target is the same in test [2]. Particulars: at 10 µM.
The target of test [3] is Ribosomal protein S6 kinase alpha-3 (Homo sapiens) (UniProt P51812). The note with it: at 1 µM.
Test [4] shares this target. Particulars: at 10 µM.
Test [5] deals with Ribosomal protein S6 kinase alpha-2 (Homo sapiens) (UniProt Q15349). Particulars: at 1 µM.
For test [6] the target is unchanged. The note with it: at 10 µM.
The target in test [7] is Ribosomal protein S6 kinase alpha-6 (Homo sapiens) (UniProt Q9UK32). The note with it: at 1 µM.
For test [8] the target is unchanged. The note with it: at 10 µM.
For test [9], the target named is Mitogen-activated protein kinase 14 (Homo sapiens) (UniProt Q16539). Particulars: at 1 µM.
For test [10] the target is unchanged. Particulars: at 10 µM.

Chain of Ribosomal protein S6 kinase alpha-1 (Homo sapiens) (Q15418 whole entry): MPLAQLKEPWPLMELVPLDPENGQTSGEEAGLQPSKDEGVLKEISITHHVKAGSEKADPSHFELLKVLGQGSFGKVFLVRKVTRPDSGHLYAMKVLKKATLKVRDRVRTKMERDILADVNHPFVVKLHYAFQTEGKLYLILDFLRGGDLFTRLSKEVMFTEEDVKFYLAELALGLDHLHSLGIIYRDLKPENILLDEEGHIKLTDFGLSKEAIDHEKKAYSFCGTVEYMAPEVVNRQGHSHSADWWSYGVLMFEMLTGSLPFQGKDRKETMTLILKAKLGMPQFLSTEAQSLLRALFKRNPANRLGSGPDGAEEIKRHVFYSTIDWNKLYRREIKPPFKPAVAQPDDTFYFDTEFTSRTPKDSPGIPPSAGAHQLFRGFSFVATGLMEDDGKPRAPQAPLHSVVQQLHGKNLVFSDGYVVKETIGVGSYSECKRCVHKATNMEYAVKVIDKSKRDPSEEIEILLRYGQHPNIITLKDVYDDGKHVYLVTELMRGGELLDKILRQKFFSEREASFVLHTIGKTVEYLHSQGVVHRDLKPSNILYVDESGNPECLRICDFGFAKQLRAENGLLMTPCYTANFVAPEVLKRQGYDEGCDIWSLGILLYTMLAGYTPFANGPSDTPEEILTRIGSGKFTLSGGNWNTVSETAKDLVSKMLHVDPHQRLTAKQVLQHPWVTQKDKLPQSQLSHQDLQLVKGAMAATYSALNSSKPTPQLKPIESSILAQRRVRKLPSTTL
Chain of Ribosomal protein S6 kinase alpha-6 (Homo sapiens) (Q9UK32 whole entry): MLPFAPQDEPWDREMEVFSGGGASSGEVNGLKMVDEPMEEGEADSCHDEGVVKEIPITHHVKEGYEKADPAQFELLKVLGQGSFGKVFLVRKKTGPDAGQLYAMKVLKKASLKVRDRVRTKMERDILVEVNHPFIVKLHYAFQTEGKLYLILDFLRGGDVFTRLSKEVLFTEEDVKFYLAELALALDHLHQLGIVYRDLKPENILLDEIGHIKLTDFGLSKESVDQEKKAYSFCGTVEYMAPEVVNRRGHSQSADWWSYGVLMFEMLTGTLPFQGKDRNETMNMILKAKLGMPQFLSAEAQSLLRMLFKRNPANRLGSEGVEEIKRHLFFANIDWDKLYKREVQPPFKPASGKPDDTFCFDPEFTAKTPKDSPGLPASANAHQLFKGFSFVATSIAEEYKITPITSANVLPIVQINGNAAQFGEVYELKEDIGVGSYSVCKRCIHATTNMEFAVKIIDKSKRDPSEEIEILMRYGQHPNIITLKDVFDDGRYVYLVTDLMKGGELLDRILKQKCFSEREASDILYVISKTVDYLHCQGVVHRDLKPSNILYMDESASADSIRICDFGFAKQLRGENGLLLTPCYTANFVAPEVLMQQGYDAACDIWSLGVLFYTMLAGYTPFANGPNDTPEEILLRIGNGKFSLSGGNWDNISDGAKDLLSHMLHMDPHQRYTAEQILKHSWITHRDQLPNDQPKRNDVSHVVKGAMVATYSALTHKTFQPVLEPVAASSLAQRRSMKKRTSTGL
Chain of Mitogen-activated protein kinase 14 (Homo sapiens) (Q16539 whole entry): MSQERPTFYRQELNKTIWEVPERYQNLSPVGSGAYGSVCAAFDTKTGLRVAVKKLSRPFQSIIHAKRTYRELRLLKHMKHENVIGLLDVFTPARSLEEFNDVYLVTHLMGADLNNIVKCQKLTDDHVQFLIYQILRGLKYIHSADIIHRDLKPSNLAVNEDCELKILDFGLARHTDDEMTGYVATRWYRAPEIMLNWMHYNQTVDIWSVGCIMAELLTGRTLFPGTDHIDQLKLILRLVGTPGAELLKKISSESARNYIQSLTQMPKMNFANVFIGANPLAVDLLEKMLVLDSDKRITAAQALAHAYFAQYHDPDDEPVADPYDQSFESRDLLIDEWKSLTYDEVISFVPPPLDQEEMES
Chain of Ribosomal protein S6 kinase alpha-2 (Homo sapiens) (Q15349 whole entry): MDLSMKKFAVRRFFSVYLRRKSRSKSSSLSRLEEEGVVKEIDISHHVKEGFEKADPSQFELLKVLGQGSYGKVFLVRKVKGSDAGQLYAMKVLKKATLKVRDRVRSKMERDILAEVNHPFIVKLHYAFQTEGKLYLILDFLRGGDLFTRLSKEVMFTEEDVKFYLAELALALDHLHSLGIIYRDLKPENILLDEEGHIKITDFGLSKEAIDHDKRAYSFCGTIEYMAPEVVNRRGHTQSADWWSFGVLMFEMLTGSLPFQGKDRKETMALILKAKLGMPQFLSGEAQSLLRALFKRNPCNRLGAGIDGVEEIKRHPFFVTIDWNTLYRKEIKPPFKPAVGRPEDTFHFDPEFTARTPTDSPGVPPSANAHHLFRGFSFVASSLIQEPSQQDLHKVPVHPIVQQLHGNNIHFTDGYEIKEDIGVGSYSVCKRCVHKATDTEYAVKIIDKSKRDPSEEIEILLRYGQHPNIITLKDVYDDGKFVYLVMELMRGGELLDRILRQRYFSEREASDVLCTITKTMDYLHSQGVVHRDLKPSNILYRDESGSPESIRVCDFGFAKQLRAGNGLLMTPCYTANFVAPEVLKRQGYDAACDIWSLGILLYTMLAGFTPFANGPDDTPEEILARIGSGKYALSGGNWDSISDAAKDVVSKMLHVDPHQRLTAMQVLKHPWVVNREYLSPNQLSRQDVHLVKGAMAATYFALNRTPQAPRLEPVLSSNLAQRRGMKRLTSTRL
Chain of Ribosomal protein S6 kinase alpha-3 (Homo sapiens) (P51812 whole entry): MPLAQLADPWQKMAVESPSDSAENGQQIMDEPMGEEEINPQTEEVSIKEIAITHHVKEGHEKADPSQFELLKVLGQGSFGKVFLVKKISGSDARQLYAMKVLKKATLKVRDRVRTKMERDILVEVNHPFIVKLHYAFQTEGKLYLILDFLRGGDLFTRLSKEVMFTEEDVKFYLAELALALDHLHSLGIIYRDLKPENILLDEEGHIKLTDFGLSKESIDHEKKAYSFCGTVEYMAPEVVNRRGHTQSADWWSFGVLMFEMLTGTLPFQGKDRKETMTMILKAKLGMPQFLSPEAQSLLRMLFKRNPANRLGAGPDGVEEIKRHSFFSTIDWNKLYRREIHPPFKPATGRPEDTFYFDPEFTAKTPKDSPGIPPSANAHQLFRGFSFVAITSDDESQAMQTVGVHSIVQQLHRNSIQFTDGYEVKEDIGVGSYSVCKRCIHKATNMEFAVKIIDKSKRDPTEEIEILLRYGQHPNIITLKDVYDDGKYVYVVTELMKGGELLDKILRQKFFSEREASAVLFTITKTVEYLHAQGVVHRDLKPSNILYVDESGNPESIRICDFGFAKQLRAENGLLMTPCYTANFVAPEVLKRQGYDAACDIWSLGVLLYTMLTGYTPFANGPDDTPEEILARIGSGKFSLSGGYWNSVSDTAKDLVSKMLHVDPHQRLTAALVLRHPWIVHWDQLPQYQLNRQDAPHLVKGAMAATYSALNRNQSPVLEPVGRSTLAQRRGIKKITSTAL

On to `O=C(Nc1cccc(Nc2cc(Nc3cccc(C(F)(F)F)c3)ncn2)c1)C1CC1`, for which the residual activity in test [1] amounted to 105%; in test [2], 79%; in [3], 106%; in test [4] it was 66%; in test [5] it was 99%; in test [6], 55%. The residual activity in [7] is 103%; in test [8] it was 99%; in test [9] it was 80%; in [10], 40%.

For `c1ccc(-c2n[nH]c3c2oc2ccccc23)cc1`, the residual activity in [1] worked out at 97%; in test [2], 58%; in test [3], 66%; in test [4] it was 44%; in test [5] it was 92%; in [6], 64%. The figures for the residual activity in [9] and in [10] were 93% and 78%, respectively.

Consider `CN(C)CCCn1cc(C2=C(c3c[nH]c4ccccc34)C(=O)NC2=O)c2ccccc21`, for which the residual activity in test [1] was determined as 15%; in test [2], 2%; in test [7], 4%; in test [8] it was 3%; in test [9] it was 109%; in test [10], 106%.

As to `COc1ccc(OC)c2c(=S)c3ccccc3[nH]c12`, the residual activity was 116% in test [1]; 106% in test [2]; 99% in [3]; 107% in test [4]; 90% in [5]; 88% in test [6]. The residual activity is 98% in test [7], 98% in [8], 88% in [9] and 91% in [10].

Regarding `Nc1ccc2ncnc(NCCc3ccc(Oc4ccccc4)cc3)c2c1`, the residual activity in test [1] is 58%; in test [2], 41%; in test [3] it was 49%; in test [4], 45%; in test [5], 89%; in test [6], 65%. In addition, the residual activity in test [7] stood at 66%; in [8] it was 77%; in test [9] it was 90%; in test [10], 91%.

Take `O=C1Nc2ccccc2/C1=C1/Nc2ccccc2/C1=N\OCCC(O)CO` (stereo unspecified): the residual activity is 18% in test [1]; 12% in test [2]; 15% in test [3]; 1% in [4]; 11% in test [5]; 2% in [6]. Besides, the residual activity turned out to be 7% in test [7], 7% in test [8] and 78% in test [10].

As to `COc1cc2ncnc(Nc3ccc(Oc4ccccc4)cc3)c2cc1OC`, the residual activity in test [1] was 122%; in test [2] it was 78%; in test [3], 104%; in test [4] it was 126%; in test [5], 100%; in [6] it was 73%. Also, the residual activity in test [7] came to 102%; in test [8], 130%; in test [9] it was 75%; in test [10], 80%.

Consider `Cc1nc(-c2ccccc2)c(-c2ccncc2)o1`, for which the residual activity was 88% in [1]; 97% in test [2]; 60% in test [3]; 64% in [4]; 100% in test [5]; 92% in [6]. The residual activity worked out at 81% in test [7], 117% in test [8], 57% in test [9] and 14% in [10].

For the compound `NC(=O)c1ccc2[nH]c(-c3ccc(Oc4ccc(Cl)cc4)cc3)nc2c1`, the residual activity in test [1] was 91%; in test [2] it was 67%; in test [3] it was 30%; in test [4] it was 11%; in [5] it was 18%; in test [6], 5%. Further, the residual activity in [7] came to 27%; in [8], 29%; in test [9], 90%; in test [10], 84%.

For the compound `Oc1c2ccccc2c2c3c(cccc13)N=N2`, the residual activity in [1] came out at 86%; in test [2] it was 64%; in test [3], 54%; in test [4], 32%; in test [5], 58%; in [6], 22%. Also, the residual activity in test [7] stood at 43%; in test [8] it was 52%; in test [9] it was 96%; in [10], 85%.

Consider `CC(=O)O/N=C1\C(=C2\C(=O)Nc3cc(Br)ccc32)Nc2ccccc21`, for which the residual activity in test [1] stood at 105%; in [2], 59%; in test [3], 40%; in test [4], 28%; in test [5], 71%; in test [6] it was 34%. Besides, the residual activity in [7] amounted to 74%; in [8], 89%; in test [9], 88%; in test [10], 85%.

In the case of `Cn1nc2c3c(cccc31)C(=O)c1ccccc1-2`, the residual activity in test [2] amounted to 93%; in test [3], 58%; in test [4], 42%; in test [5], 90%; in test [6], 63%; in [7], 59%. Further, the residual activity in test [8] came to 67%; in [9], 91%; in test [10] it was 90%.

Turning to `Cc1cc(Nc2nc(-c3ccccc3)nc3ccccc23)n[nH]1`, the residual activity was determined as 51% in test [1]; 15% in test [2]; 58% in test [3]; 11% in test [4]; 29% in test [5]; 6% in [6]. Further, the residual activity in [7] was determined as 43%; in test [8], 8%; in [10], 64%.

For the compound `CC[n+]1c(/C=C/N(C)c2ccccc2)n(-c2ccccc2)c2ccc(-c3nc4ccccc4s3)cc21`, the residual activity was 114% in test [1]; 84% in test [2]; 94% in test [3]; 64% in test [4]; 117% in [5]; 97% in [6]. For the same compound, the residual activity in test [7] was 102%; in [8], 87%; in [9], 111%; in test [10], 73%.

For `O=[N+]([O-])c1ccc(-c2nc(-c3ccc(F)cc3)c(-c3ccncc3)[nH]2)cc1`, the residual activity is 101% in test [1]; 104% in test [2]; 60% in test [3]; 62% in [4]; 103% in [5]; 97% in test [6]. In addition, the residual activity was 91% in test [7], 83% in test [8], 1% in test [9] and 2% in test [10].

For the compound `Cc1nc2cc3nc(-c4cccs4)cnc3cc2n1C`, the residual activity in test [1] worked out at 115%; in test [2], 89%; in test [3], 102%; in test [4] it was 75%; in [5], 107%; in test [6], 83%. Also, the residual activity in test [7] was found to be 101%; in [8] it was 84%; in test [9], 114%; in test [10], 112%.

`O=C1NC(=O)c2cc(Nc3ccc(F)cc3)c(Nc3ccc(F)cc3)cc21`: the residual activity in [1] turned out to be 87%; in test [2], 91%; in test [3] it was 123%; in test [4] it was 77%; in [5], 103%; in test [6] it was 78%. Further, the residual activity in test [7] stood at 101%; in [8], 100%; in test [9] it was 57%; in test [10], 23%.
